# Data: paper PMC7862700, “An all-to-all approach to the identification of sequence-specific readers for epigenetic DNA modifications on cytosine”
# Columns and labels:
# Test in all cases: DAPPL (digital affinity profiling via proximity ligation, sequencing); 10 mM Tris-HCl pH 7.5, 50 mM NaCl, 1 mM DTT, 4% glycerol, room temperature, 30 min; GST-TFs on glutathione beads, 16-mer random dsDNA library, 0.1% formaldehyde crosslink after washing; high values mean tight binding
# Conditions in all cases: protein: recombinant; tags: N-terminal GST; dsDNA, one strand shown
# [1] = biological target: ETV1 (Homo sapiens, UniProt P50549 1-477)
# Sequence of ETV1 (P50549 whole entry, the tested form may be a part): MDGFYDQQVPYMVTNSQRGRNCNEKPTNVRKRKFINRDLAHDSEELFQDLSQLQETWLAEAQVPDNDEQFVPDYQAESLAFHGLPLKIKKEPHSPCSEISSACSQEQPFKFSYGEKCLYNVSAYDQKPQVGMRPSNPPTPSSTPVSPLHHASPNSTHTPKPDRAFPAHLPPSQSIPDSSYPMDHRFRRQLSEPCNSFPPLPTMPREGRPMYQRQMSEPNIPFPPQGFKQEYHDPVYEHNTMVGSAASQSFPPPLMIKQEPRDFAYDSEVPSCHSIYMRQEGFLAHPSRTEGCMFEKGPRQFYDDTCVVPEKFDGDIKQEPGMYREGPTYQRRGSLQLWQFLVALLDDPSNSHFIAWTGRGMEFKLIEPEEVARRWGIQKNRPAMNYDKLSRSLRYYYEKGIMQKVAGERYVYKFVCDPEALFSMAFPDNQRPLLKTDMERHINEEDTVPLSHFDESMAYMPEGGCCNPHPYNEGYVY
# Outline: (§1)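 The binding signal reported is, for every hexamer, its read frequency for a factor over its read frequency for the tag-only sample. Reads came from pools of yeast-expressed, GST-fused human transcription factors on glutathione beads, barcoded with DNA and mixed with that sample, which were incubated with 200 nmole of a random double-stranded 16-mer DNA library in Tris/NaCl/DTT/glycerol buffer at room temperature for 30 min. After washing, the pools were crosslinked with 0.1% formaldehyde, proximity-ligated with BsaI/T4 ligase for 1 h at 37 °C, PCR-amplified and sequenced on an Illumina NextSeq500.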
# [2] = biological target: T1, ERF (Homo sapiens, UniProt P50548 1-548)
# T1 sequence: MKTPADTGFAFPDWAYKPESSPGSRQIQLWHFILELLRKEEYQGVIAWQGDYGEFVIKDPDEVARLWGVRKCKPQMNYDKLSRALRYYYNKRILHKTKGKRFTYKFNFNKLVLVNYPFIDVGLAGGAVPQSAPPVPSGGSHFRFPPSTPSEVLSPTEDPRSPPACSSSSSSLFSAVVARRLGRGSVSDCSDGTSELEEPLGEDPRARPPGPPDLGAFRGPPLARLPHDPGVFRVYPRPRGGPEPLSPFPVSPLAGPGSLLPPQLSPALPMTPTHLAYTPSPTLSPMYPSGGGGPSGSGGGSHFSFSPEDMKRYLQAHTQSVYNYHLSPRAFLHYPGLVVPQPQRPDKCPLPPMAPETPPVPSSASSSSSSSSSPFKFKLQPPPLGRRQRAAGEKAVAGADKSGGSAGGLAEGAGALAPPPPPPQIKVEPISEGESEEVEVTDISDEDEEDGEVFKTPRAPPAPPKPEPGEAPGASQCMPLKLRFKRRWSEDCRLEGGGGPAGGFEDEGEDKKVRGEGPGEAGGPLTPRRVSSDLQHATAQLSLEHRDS
# Outline: as §1
# [3] = biological target: T2, ETV3L (Homo sapiens, UniProt Q6ZN32 1-361)
# T2 sequence: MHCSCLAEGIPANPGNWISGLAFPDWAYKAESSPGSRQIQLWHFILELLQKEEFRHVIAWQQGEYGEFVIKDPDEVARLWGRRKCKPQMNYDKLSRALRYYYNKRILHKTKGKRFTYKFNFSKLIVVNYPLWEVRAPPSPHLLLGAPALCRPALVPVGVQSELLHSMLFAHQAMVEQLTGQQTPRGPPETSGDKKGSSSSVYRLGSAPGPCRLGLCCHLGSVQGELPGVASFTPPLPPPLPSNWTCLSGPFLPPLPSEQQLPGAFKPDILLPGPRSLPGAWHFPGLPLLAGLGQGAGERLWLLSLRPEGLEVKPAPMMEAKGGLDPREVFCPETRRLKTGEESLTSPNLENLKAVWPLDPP
# Outline: as §1
# [4] = biological target: T3, ETS2 (Homo sapiens, UniProt P15036 1-469)
# T3 sequence: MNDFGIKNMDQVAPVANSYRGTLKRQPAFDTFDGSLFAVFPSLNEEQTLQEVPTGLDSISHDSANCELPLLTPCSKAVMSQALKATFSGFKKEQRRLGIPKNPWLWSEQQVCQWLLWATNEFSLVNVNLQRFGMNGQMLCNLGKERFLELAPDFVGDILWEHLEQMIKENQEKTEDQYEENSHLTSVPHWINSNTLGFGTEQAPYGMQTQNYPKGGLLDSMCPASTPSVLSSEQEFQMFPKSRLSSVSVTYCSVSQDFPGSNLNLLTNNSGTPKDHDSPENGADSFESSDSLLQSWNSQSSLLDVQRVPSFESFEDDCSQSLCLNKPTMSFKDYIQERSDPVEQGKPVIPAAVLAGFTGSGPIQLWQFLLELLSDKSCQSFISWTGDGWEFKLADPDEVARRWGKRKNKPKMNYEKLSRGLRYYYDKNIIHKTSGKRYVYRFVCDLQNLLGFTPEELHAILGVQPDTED
# Outline: as §1
# [5] = biological target: T4, SPDEF (Homo sapiens, UniProt O95238 1-335)
# T4 sequence: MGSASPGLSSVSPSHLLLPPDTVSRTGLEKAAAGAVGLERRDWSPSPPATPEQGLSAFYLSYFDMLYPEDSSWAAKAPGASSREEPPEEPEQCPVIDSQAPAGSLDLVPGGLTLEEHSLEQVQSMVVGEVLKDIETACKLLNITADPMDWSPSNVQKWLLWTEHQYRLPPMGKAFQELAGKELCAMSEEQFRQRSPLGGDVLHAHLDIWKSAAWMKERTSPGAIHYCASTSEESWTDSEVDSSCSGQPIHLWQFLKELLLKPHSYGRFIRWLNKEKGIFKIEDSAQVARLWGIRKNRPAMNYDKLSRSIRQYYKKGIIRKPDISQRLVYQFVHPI
# Outline: as §1
# [6] = biological target: T5, ETV7 (Homo sapiens, UniProt Q9Y603 1-341)
# T5 sequence: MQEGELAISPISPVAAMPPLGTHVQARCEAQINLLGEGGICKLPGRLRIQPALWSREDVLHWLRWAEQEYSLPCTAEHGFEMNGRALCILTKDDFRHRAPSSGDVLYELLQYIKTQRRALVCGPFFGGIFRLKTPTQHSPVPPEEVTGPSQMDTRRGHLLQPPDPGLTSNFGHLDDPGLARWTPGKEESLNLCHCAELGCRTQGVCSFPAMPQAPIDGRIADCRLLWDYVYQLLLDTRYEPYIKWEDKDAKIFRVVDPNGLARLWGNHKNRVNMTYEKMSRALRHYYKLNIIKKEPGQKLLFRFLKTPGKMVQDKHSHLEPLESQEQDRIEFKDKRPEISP
# Outline: as §1
# [7] = biological target: T6, ELF5 (Homo sapiens, UniProt Q9UKW6-2 1-255)
# T6 sequence: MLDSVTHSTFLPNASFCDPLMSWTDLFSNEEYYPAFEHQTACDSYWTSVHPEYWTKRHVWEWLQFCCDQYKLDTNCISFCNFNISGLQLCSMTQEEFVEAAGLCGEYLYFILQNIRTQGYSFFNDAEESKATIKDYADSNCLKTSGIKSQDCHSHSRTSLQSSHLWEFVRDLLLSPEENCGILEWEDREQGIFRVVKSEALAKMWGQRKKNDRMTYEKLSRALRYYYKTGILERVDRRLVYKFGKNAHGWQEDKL
# Outline: as §1
# [8] = biological target: T7, ETV3 (Homo sapiens, UniProt P41162-2 1-143)
# T7 sequence: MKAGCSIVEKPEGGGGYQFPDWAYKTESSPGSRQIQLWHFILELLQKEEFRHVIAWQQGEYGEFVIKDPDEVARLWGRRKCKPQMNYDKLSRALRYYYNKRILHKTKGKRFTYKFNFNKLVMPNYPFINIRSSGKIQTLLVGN
# Outline: as §1
# [9] = biological target: ETV6 (Homo sapiens, UniProt P41212 1-452)
# Sequence of ETV6 (P41212 whole entry): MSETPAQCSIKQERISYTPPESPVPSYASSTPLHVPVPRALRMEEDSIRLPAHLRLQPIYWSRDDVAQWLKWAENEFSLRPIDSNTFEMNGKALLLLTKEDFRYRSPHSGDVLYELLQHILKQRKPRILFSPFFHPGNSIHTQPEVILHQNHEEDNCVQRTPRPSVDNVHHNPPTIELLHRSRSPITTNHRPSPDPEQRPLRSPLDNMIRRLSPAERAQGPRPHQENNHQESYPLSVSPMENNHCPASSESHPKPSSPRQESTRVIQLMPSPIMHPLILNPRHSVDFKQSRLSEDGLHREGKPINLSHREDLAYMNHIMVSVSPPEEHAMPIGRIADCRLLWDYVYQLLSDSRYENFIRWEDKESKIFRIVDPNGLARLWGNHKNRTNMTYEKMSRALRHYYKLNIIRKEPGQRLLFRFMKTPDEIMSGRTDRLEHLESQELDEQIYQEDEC
# Outline: as §1
sequence,measurement,setting,value
CCACGC,binding signal,[1],"1.24 fold enrichment (6-mer frequency, TF over GST control)"
same,binding signal,[2],"1.12 fold enrichment (6-mer frequency, TF over GST control)"
same,binding signal,[3],"1.17 fold enrichment (6-mer frequency, TF over GST control)"
same,binding signal,[4],"1.24 fold enrichment (6-mer frequency, TF over GST control)"
same,binding signal,[5],"1.17 fold enrichment (6-mer frequency, TF over GST control)"
same,binding signal,[6],"1.15 fold enrichment (6-mer frequency, TF over GST control)"
same,binding signal,[7],"1.11 fold enrichment (6-mer frequency, TF over GST control)"
same,binding signal,[8],"1.16 fold enrichment (6-mer frequency, TF over GST control)"
same,binding signal,[9],"1.15 fold enrichment (6-mer frequency, TF over GST control)"
